Where two headings read alike, the source gives them in different places. Out of some 13,000 compounds screened, about 3,200 (25%) showed an effect of 50% or more. This is one part of the list.

In the assay the test system is P. falciparum stage V gametocytes. Further details: BacTiter-Glo ATP luminescence viability of purified stage V gametocytes in 384-well plates, per cent inhibition versus DMSO. The note with it: 48 h, 5 µM, inhibitor.

Usually % Inhibition stands for the drop in the measured response relative to a control, in per cent. `CCCN(Cc1nnc(-c2ccco2)o1)C(=O)C1CCN(c2ncc(C(F)(F)F)cc2Cl)CC1` [TCMDC-125335]: the “% Inhibition” value came out at -10.32%.
On to `COc1cccc(C(=O)N2CCN(Cc3cccc(NC(=O)c4cccs4)c3)CC2)c1` [TCMDC-136327], for which the “% Inhibition” value is recorded as -13.29%.
Consider `c1ccc2sc(-c3csc(Nc4ccncc4)n3)nc2c1` [TCMDC-135159], for which the “% Inhibition” value is recorded as -15.83%.
On to `COc1ccc2ccccc2c1C=NNc1ccnc2cc(Cl)ccc12` [TCMDC-123949], for which the “% Inhibition” value is listed as -70.44%.
In the case of `C=CCOC(=O)N1CCC(CNCc2cccc(-c3ccc(-c4nc5ccccc5[nH]4)s3)c2)C1.O=C(O)C(F)(F)F` (stereo not drawn) [TCMDC-133036], the “% Inhibition” value stood at 38.09%.
Turning to `O=C(NC1CC1)c1cnc(N2CCN(Cc3c(F)cccc3Cl)CC2)c(Cl)c1` [TCMDC-134607], the “% Inhibition” value is reported as 20.64%.
Consider `COc1ccc(-c2cnn3ccc(Nc4cc(OC)c(OC)c(OC)c4)nc23)cc1OC` [TCMDC-134383], for which the “% Inhibition” value was found to be 101%.
`CC(CCNc1c2ccccc2nc2ccccc12)N1CCN(C)CC1` (centres unmarked) [TCMDC-138011]: the “% Inhibition” value is given as 98.03%.
Same read-out and setting: with `CN1CCCN(Cc2cccc(-c3cccc(NC(=O)c4cccc(C#N)c4)c3)c2)CC1` [TCMDC-132661] the figure was 20.56%.
In the case of `Cc1ccc(N2C(N)=NC(N)=NC2c2ccccc2)cc1` (stereo not drawn) [TCMDC-123675], the “% Inhibition” value was 47.57%.
With `Nc1c(Cl)cc(C(O)CNCCCCCOCCc2ccc3occc3c2)cc1Cl` (stereo not drawn) [TCMDC-132085], the “% Inhibition” value is 27.47%.
Consider `CC[C@H]1CN2CC[C@H]1C[C@@H]2[C@@H](O)c1cc(Cl)nc2ccc(OC)cc12` [TCMDC-137467], for which the “% Inhibition” value is -42.11%.
In the case of `O=C(O)C(F)(F)F.c1cc(-c2ccc(CN3CCN(c4ccncc4)CC3)cc2)cc(-c2nc3ccccc3[nH]2)c1` [TCMDC-132556], the “% Inhibition” value stood at 5.696%.
For `NS(=O)(=O)c1cccc(Nc2nc(N[C@@H]3CCNC3)nc3cc[nH]c(=O)c23)c1` [TCMDC-135057], the “% Inhibition” value was -11.44%.
On the same count and under the same terms, with `Cc1nc2c(=O)sc3ccccc3c2n1Cc1ccccc1` [TCMDC-125754] the figure was -11.8%; with `Cl.O=C(Oc1ccc(C2CNCCc3c2cc(OC(=O)c2ccc(O)cc2)c(OC(=O)c2ccc(O)cc2)c3Cl)cc1)c1ccc(O)cc1` (centres unmarked) [TCMDC-141978], 49.99%; with `Clc1ccc(Cl)c2[nH]c(CNCCCNc3nc4ccccc4[nH]3)cc12` [TCMDC-139957], 50.82%.
As to `CCOc1cc2c(cc1OCC)C(c1cc(OC)c(O)cc1Cl)NCC2` (centres unmarked) [TCMDC-124488], the “% Inhibition” value is recorded as -19.03%.
Turning to `COc1ccc(CCNc2nc(NCCc3cnc[nH]3)nc(NCc3cccc4ccccc34)n2)cc1OC` [TCMDC-139244], the “% Inhibition” value is recorded as 77.02%.
For the compound `CCCCCNc1nc2nc(N)nc(N)c2nc1-c1ccccc1` [TCMDC-141983], the “% Inhibition” value turned out to be -14.59%.
`CCOc1ccc(C2CCN(CCN3CCC(NC(=O)c4ccc(-c5ccc(C(F)(F)F)cc5)cc4)CC3)CC2)c(OCC2CC2)c1` [TCMDC-138832]: the “% Inhibition” value amounted to -29.12%.
For `CN1CCCC(CN2CCN(Cc3ccc(-c4cccc(-c5nc6ccc(F)cc6[nH]5)c4)cc3)CC2)C1` (centres unmarked) [TCMDC-133883], the “% Inhibition” value came to 67.8%.
In the case of `O=S(=O)(NCCN1CCCC1)c1cccc(-c2cccc(CNCc3ccc(F)cc3)c2)c1` [TCMDC-132276], the “% Inhibition” value is recorded as 98.39%.
In the case of `CCOc1ccc(-c2nonc2NC(=O)c2ccc(OC(C)C)cc2)cc1OCC` [TCMDC-125276], the “% Inhibition” value is recorded as 7.159%.
Consider `C#C[C@H]1O[C@@H](n2cnc3c(Nc4cc(Br)cc(C(F)(F)F)c4)ncnc32)[C@H](O)[C@@H]1O` [TCMDC-135185], for which the “% Inhibition” value was determined as 10.32%.
For `CCCNC[C@@H](O)[C@H](Cc1ccccc1)NC(=O)c1cc2c3c(c1)c(CC)cn3CCS(=O)(=O)N2C` [TCMDC-135863], the “% Inhibition” value is listed as 78.77%.
`O=C(/C=C/c1ccc(Cl)c(Cl)c1)N1CCC(CN2CCC(c3cn(CC(=O)N4CCCCC4)c4ccccc34)CC2)CC1` [TCMDC-134193]: the “% Inhibition” value came to 103%.
For the compound `Cc1ccc2ncc(Cl)c(CCN3CCC(NCc4ccc5c(n4)NC(=O)CS5)CC3)c2n1` [TCMDC-141963], the “% Inhibition” value was 7.636%.
Take `COc1ccc(-c2nc3c(N)nc(N)nc3nc2C(C)C)cc1` [TCMDC-132109]: the “% Inhibition” value stood at -10.94%.
The same measure, in the same setting: with `CCOc1ccc(-c2nc(NC(=O)COc3ccc(OC)cc3)sc2C)cc1` [TCMDC-124329] the figure was 36.75%; with `Cc1cc(N[C@@H](Cc2ccccc2)C(=O)NCc2cccs2)nc(Nc2ccccc2)n1` [TCMDC-134734], -21.51%; with `Cc1cc(C2CCN(CCCCNC(=O)c3ccc(-c4ccc(C(F)(F)F)cc4)cc3)CC2)c(C)cc1OCCO` [TCMDC-138798], -10.99%.
For `O=C(NC1CCC(CN2CCC(c3c[nH]c4ccccc34)CC2)CC1)c1cc(-c2ccccc2Cl)oc1C(F)(F)F` (centres unmarked) [TCMDC-140358], the “% Inhibition” value came to 4.446%.
Regarding `COc1ccc2ncc(F)c(C(O)CN3CCC(NCc4ccc5c(n4)NC(=O)CO5)CC3)c2c1` (centres unmarked) [TCMDC-135531], the “% Inhibition” value (% Inhibition) was 14.63%.
As for `COc1ccc2nccc([C@H](O)CN3CCC(NCc4cc(C)c5c(c4)OCCO5)CC3)c2n1` [TCMDC-136075], the “% Inhibition” value is recorded as 22.49%.
With `Cc1ccc(Nc2nc(N/N=C/c3cccc([N+](=O)[O-])c3)nc(Nc3ccccc3)n2)c(C)c1` [TCMDC-124206], the “% Inhibition” value is 1.923%.
In the case of `FC(F)(F)c1ccc2[nH]c(-c3ccc(-c4ccc(CNCCN5CCNCC5)cc4)s3)nc2c1` [TCMDC-132862], the “% Inhibition” value is 105.5%.
On the same count and under the same terms, with `CCc1cccc(C)c1-n1nc(-c2cc(C(C)(C)C)oc2C)cc1N` [TCMDC-134028] the figure was 9.67%.
The same measure, in the same setting: with `COc1ccc2nccc([C@@H](O)CN3CCC(NCCOc4ccncc4)CC3)c2c1` [TCMDC-140574] the figure was 11.37%.
Regarding `NC1=NC(c2ccccc2)(c2ccccc2)C(=O)N1CC=Cc1ccccc1` [TCMDC-136505], the “% Inhibition” value was -58.42%.
As for `COc1ccc2nc(C)cc(NN=Cc3ccncc3)c2c1` [TCMDC-142017], the “% Inhibition” value turned out to be 88.79%.
On to `CCCC1N=C(N)N=C(N)N1c1ccc(Cl)cc1` (stereo not drawn) [TCMDC-131296], for which the “% Inhibition” value is -9.139%.
On to `Cc1nc(Nc2ccc(F)cc2)nc(N2CCc3ccccc3C2C)c1CO` (centres unmarked) [TCMDC-141074], for which the “% Inhibition” value was -64.94%.
For the compound `Cc1cccc2[nH]c(-c3ccc(-c4ccc(NC(=O)CN5CCN(C)CC5)cc4)cc3)nc12` [TCMDC-136975], the “% Inhibition” value amounted to 64.7%.
The same measure, in the same setting: with `CN1CCc2cc(NS(=O)(=O)c3ccc(-c4ccc(Cl)s4)cc3)c(N3CCCCC3)cc2CC1` [TCMDC-141588] the figure was 76.97%; with `Cc1cccc(CCNC(=O)c2cc(Br)cc(N3CCN(c4ccncc4)CC3)c2)c1` [TCMDC-135149], -71.81%.
On the same count and under the same terms, with `COc1ccccc1-c1cc(C(=O)N2CCN(S(=O)(=O)c3ccc(C)cc3)CC2)[nH]n1` [TCMDC-124398] the figure was 19.71%; with `Cc1cccc(CC2CC(=O)N(c3ccc([N+](=O)[O-])cc3)C2=O)c1` (centres unmarked) [TCMDC-125732], -3.627%.
Consider `Cc1cccc(CNc2nc(C)cc(N[C@@H](Cc3ccccc3)C(=O)NCCOc3ccccc3)n2)c1` [TCMDC-134888], for which the “% Inhibition” value is recorded as 18.91%.
As for `O=C(c1ccc2ccccc2n1)N1CCCc2cc(Br)ccc21` [TCMDC-134838], the “% Inhibition” value is -4.614%.
Turning to `Cn1nc(-c2cccc(CNC3CCc4ccccc43)c2)c2cnc(NCCCN3CCCC3)nc21` (centres unmarked) [TCMDC-135034], the “% Inhibition” value is 78.32%.
As to `CC(Oc1ccc(Cl)cc1Cl)c1nc(-c2ccc(NC(=O)c3ccco3)cc2)no1` (stereo not drawn) [TCMDC-124355], the “% Inhibition” value is reported as -1.611%.
With `CC(Nc1cc(-c2ccccn2)nc(-c2ccccn2)n1)c1ccccc1` (centres unmarked) [TCMDC-125420], the “% Inhibition” value is on record as 24.2%.
Same read-out and setting: with `COc1cccc(CNC[C@@H](O)[C@H](Cc2ccccc2)NC(=O)c2cc(C3CCCC3)cc(N3CCCCS3(=O)=O)c2)c1` [TCMDC-134523] the figure was 42.74%; with `NC(=O)C1CCN(Cc2cccc(-c3ccc(-c4nc5ccc(C(F)(F)F)cc5[nH]4)cc3)c2)CC1` [TCMDC-132691], -22.66%; with `O=C(NCC1CCN(Cc2cccc(F)c2)C1)c1cc(-c2cccc(C(F)(F)F)c2)cs1` (stereo not drawn) [TCMDC-134480], 4.488%.
The same measure, in the same setting: with `CC(c1cccc(S(=O)(=O)NCc2cccc(C(F)(F)F)c2)c1)N1CCC(N2CCCCC2)CC1` (stereo not drawn) [TCMDC-133565] the figure was 5.245%; with `CCCN(CC1CC1)c1ncc(-c2cccc(CNCc3ccccc3O)c2)cn1` [TCMDC-133138], 6.014%; with `CN(C)CCN(C)Cc1ccc(-c2ccc(NC(=O)c3cccc(C#N)c3)cc2)cc1` [TCMDC-132597], -16.52%.
On to `O=C(Nc1ccc([N+](=O)[O-])cc1)Nc1nc2ccc(Cl)cc2s1` [TCMDC-123703], for which the “% Inhibition” value turned out to be 38.6%.
As for `CS(=O)(=O)Cc1ccc(Nc2ncc(Cl)c(Nc3cccnc3C(N)=O)n2)cc1` [TCMDC-134165], the “% Inhibition” value is listed as -4.656%.
Still for that read-out and setting: with `Cc1ccc(-n2c(Sc3ncnc4sccc34)nnc2N2CCCC2)cc1` [TCMDC-125247] the figure was 65.97%.
For the compound `COc1ccc2ncc(F)c(CCN3CC(O)C(CNCc4nc5c(cc4Cl)OCC(=O)N5)C3)c2n1` (centres unmarked) [TCMDC-136076], where the note is “% Inhibition”, the “% Inhibition” value was found to be 36.95%.
Consider `CCc1ccc(NC(=O)c2cccc(CN3CCCN(Cc4cccc(O)c4)CC3)c2)cc1` [TCMDC-135989], for which the “% Inhibition” value is listed as -33.27%.
On the same count and under the same terms, with `Oc1cccc(Nc2ccnc3cc(-c4cc5ccccc5o4)ccc23)c1` [TCMDC-138287] the figure was -55.42%.

Values taken from article PMC4552634, “A New Set of Chemical Starting Points with Plasmodium falciparum Transmission-Blocking Potential for Antimalarial Drug Discovery” (PLoS ONE, 2015).
